Test [1] concerns the target N-terminal Xaa-Pro-Lys N-methyltransferase 1 (Homo sapiens) (UniProt Q9BV86). As to the kind of experiment: Confirmatory qHTS for Inhibitors of N-terminal methyltransferase 1 (NTMT1): MTaseGlo Assay (AID 1645874; active = well fitted curve in the direction sought with a large enough effect; an effect the other way counts as inactive or inconclusive;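 also: luminescence from SAH made as NTMT1 methylates SPKRIA peptide using SAM; 0% = DMSO control and -100% = no-enzyme control; nearly all actives have a fitted effect of over 65% in size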). The method, boiled down: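 Compounds are incubated with 125 nM NTMT1 and 100 uM SAM for 15 min before the SPKRIA peptide (1 uM) starts a 30 min room-temperature methylation. SAH is measured by coupled luciferase luminescence and curves fitted to a Hill equation.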

Test [2] can be described thus: Primary qHTS for inhibitors of nuclear receptor binding SET domain protein 2 (NSD2) in an isogenic RCH-ACV NSD2 p.E1099K mutant (9B) (AID 1645876; active = well fitted curve in the direction sought with a large enough effect; an effect the other way counts as inactive or inconclusive; also: % is scaled to controls: 0 for no effect and ±100 for the full control effect; nearly all actives have a fitted effect of over 70% in size). (In general: qHTS replaces the single test concentration by a dilution series.)
Test [3] in a line: Primary qHTS for inhibitors of nuclear receptor binding SET domain protein 2 (NSD2) in an RCH-ACV wild type WT cells (2C) (AID 1645877; active = well fitted curve in the direction sought with a large enough effect; an effect the other way counts as inactive or inconclusive; also: % is scaled to controls: 0 for no effect and ±100 for the full control effect; nearly all actives have a fitted effect of over 70% in size).
Test [4] addresses Glutathione peroxidase 1 (Homo sapiens) (UniProt P07203). The experiment in a line: Primary qHTS Assay for Inhibitors of Recombinant Selenoprotein Glutathione Peroxidase 1 (GPX1) (AID 1845191; active = well fitted curve in the direction sought with a large enough effect; an effect the other way counts as inactive or inconclusive; also: nearly all actives have a fitted effect of over 65% in size). Put shortly:
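GR-coupled assay: compounds preincubated 30 min at room temperature with GPX1, then reaction started with CHP; final 10 nM GPX1, 1 mM GSH, 0.5 mM CHP, 0.5 mM NADPH, 100 nM GR, 0.01% BSA, pH 7.5 Tris buffer. NADPH fluorescence (340/450 nm) read at 0 and 15 min.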

Test [5] addresses Phospholipid hydroperoxide glutathione peroxidase GPX4 (Homo sapiens) (UniProt P36969). As to the kind of experiment: Primary qHTS Assay for Inhibitors of Recombinant Selenoprotein Glutathione Peroxidase 4 (GPX4) (AID 1845192; active = well fitted curve in the direction sought with a large enough effect; an effect the other way counts as inactive or inconclusive; also: % is scaled to controls: 0 for no effect and ±100 for the full control effect; nearly all actives have a fitted effect of over 65% in size). The conditions noted are these: outcome: dose series up to 50 µM unless noted. Put shortly:
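GR-coupled assay: recombinant GPX4 preincubated 30 min with compound at room temperature; final 200 nM GPX4, 1 mM GSH, 0.5 mM cumene hydroperoxide, 0.5 mM NADPH, 100 nM GR, 0.01% BSA, pH 7.5 Tris. NADPH fluorescence (340/450 nm) read at 0 and 15 min.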

The nature of test [6]: qHTS drug screen for cell cycle checkpoint inhibitors in PARPi-resistant BRCA-mutant ovarian cancer cell lines. (AID 1963452; calls by dose curve). The conditions noted are these: PEO1/OlaR viability, CellTiter-Glo luminescence, 96 h, stronger effect = lower value. Put shortly: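 PEO1, PEO4 and PEO1/OlaR ovarian cancer cells, 600 per well, exposed 96 h at 37C to a dilution series. Viability read by CellTiter-Glo luminescence, normalized to DMSO and empty wells; activity summarized as Z-AUC.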

Test [7] in a line: AP1 Signaling Pathway (AID 357).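 Also: ME-180 reporter cells stimulated with EGF at its EC50 level; % is scaled to controls: 0 for no effect and ±100 for the full control effect.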 The conditions noted are these: ME-180 AP-1-bla reporter, EGF-induced, beta-lactamase ratio, 5 h; at 7.69 µM (top of the series) unless noted. The method, boiled down:
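Modulation of EGF-driven AP-1 transcription was assessed with a beta-lactamase reporter in ME-180 cells. Compound and EC50 EGF were co-incubated 5 hours at 37 °C before 2.5-hour CCF4 loading at room temperature and dual-emission reading.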

The target in test [8] is Cytochrome P450 1A2 (Homo sapiens) (UniProt P05177). As to the kind of experiment: p450-cyp1a2 (AID 410; calls by dose curve;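 also: -100% = full effect of reference inhibitor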). Put shortly:
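20nM CYP1A2 with 100uM Luciferin-ME (at Km) in 100mM KPO4; compound preincubated 10 min, NADPH regeneration added, 60 min at room temperature. Luciferin quantified by luminescence after detection reagent; normalized to 57 uM furafylline.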

Test [9] is described as follows: NFAT Signaling Pathway (AID 444).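 Also: carbachol stimulus at about its EC50 of 1 µM final; % is scaled to controls: 0 for no effect and ±100 for the full control effect.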 The conditions noted are these: Jurkat NFAT-bla M1, carbachol, beta-lactamase ratio, 5 h; at 7.69 µM (top of the series) unless noted. The method, boiled down:
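Jurkat cells with NFAT-driven β-lactamase reporter and co-expressed M1 receptor, stimulated with carbachol (final 1 uM, ~EC50), compound titration, 5 h at 37 °C. CCF4 loaded 1 h at RT; 460/530 nm ratio gave %activity and AC50.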

A short description of test [10]: Stat Signaling Pathway (AID 446).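 Also: ME-180 cervical cancer cells given 40 pM IL-6 alongside compound; SIE-controlled beta-lactamase reporter measured as 460/530 nm FRET emission ratio; % is scaled to controls: 0 for no effect and ±100 for the full control effect.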 The conditions noted are these: ME-180 SIE beta-lactamase reporter, IL-6 stimulated, 5 h; at 7.69 µM (top of the series) unless noted. Put shortly:
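IL-6/STAT signaling read in ME-180 cells via an SIE beta-lactamase reporter. Stimulus was 40 pM IL-6 (its AC50) for 5 hrs, so both activation and inhibition register.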

In test [11] the target is Glucocorticoid receptor (Homo sapiens) (UniProt P04150). The experiment in a line: GR-EFC Redistribution (AID 451; calls by dose curve; also: potency is read from the fitted curve at half-maximal effect). The conditions noted are these: CHO-K1 GR-EFC translocation, beta-gal luminescence, 2 h. The method, boiled down: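 CHO-K1 cells expressing nuclear EA and GR-ED fragments of b-gal; compounds titrated up to 46 uM final, 2 h at 37 C. GR nuclear translocation read as complemented b-gal luminescence after 1 h RT detection.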
Chain of Glucocorticoid receptor (Homo sapiens) (P04150 whole entry, looked up, the tested form may be a part): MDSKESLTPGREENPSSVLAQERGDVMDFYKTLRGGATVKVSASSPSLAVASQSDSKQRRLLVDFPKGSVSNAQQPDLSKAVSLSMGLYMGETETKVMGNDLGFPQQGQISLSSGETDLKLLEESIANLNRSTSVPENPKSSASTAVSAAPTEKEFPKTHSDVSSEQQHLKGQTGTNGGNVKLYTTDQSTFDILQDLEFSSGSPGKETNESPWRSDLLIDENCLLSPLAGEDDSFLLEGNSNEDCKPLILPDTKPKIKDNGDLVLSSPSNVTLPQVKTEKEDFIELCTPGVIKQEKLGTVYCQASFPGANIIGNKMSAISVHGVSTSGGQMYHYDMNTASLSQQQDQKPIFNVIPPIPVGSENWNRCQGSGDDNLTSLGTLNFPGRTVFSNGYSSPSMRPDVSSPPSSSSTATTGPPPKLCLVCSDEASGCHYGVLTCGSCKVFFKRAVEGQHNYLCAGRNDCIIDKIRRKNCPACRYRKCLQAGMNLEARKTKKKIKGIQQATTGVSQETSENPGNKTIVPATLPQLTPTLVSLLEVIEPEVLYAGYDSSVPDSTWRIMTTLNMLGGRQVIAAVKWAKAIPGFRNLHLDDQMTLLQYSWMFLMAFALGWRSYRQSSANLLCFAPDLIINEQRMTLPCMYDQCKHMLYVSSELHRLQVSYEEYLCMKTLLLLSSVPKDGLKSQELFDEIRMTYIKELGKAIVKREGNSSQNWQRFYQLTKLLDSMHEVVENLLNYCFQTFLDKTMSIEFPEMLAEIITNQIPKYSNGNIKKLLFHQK

Test [12] has as its target Mitogen-activated protein kinase 10 (Mus musculus) (UniProt Q61831). The experiment in a line: JNK3 AlphaScreen Assay (AID 530).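 Also: kinase came from lysate of stimulated human HepG2 cells; signal reports phosphorylation of biotinylated GST-cJun 1-79 at Ser73 with 10 µM ATP; % is scaled to controls: 0 for no effect and ±100 for the full control effect.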 Put shortly: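 Pre-activated (IL-1β/TNFα) JNK3 in HepG2 lysates phosphorylates biotin-GST-cJun(1-79), 10 uM ATP; anti-phospho-cJun(Ser73) AlphaScreen read at room temperature, pH 7.6 Tris buffer. Compounds pre-incubated 15 min as titrations.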
Background: Bead proximity is the source of the signal in Alpha formats.

Test [13] addresses 3',5'-cyclic-AMP phosphodiesterase 4B (Homo sapiens) (UniProt Q07343). As to the kind of experiment: qHTS Assay for Inhibitors of PDE-IV (AID 607; active = well fitted activation curve with a large enough effect in the main read-out, with a control signal flat, not every such curve was filed as active; also: % of control where 0% means no effect). Put shortly:
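Live HEK293 cells with a modified cyclic nucleotide-gated (CNG) channel report intracellular cAMP via membrane-potential dye fluorescence (ex 535/em 590 nm). Endogenous PDE-IV was targeted. Compounds were tested at up to 22.9 uM final; RO 20-1724 100 uM served as control.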

Test [14] has as its target Cytochrome P450 3A4 (Homo sapiens) (UniProt P08684). As to the kind of experiment: qHTS Assay for Activators of Cytochrome P450 3A4 (AID 885; active = well fitted curve in the direction sought with a large enough effect; an effect the other way counts as inactive or inconclusive; also: nearly all actives have a fitted effect of over 65% in size). Put shortly: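 Quantitative HTS format: compounds preincubated with 20nM human CYP3A4 and Luciferin-PPXE substrate at KM, reaction started by NADPH regeneration, stopped after 60 min, luciferase luminescence read 20 min later.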

Test [15] is described as follows: qHTS Assay for Identification of Small Molecule Agonists for Hypoxia Response Element Signaling Pathway (AID 914; active = well fitted activation curve with a large enough effect in the signal ratio, with a control signal flat, not every such curve was filed as active; the % refers to the signal ratio; also: % of control where 0% means no effect). The following applies: ME-180 (cervical carcinoma) HRE-bla reporter, beta-lactamase ratio, CoCl2, 17 h; activation: stronger effect = higher value. The method, boiled down:
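HRE-bla ME-180 cells with beta-lactamase reporter under hypoxia response element, compounds with EC50 CoCl2 for 17 hours at 37 C. CCF4 substrate, 460nm/530nm emission ratio gave %Activity; AC50 from titration series.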

A short description of test [16]: qHTS Assay for Lipid Storage Modulators (AID 1519; calls by dose curve). The conditions noted are these: Drosophila S3 cells, BODIPY lipid droplet/cell ratio, laser cytometry, cells loaded with oleic acid; for activity change, negative = inhibition: at 57.5 µM (top of the series). Put shortly: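 Cells seeded at 5,000 per well were treated with compounds over a concentration series and loaded with oleic acid (400 uM, as added). Lipid droplet fluorescence (488 nm excitation, 500-530 nm channel) was read by laser-scanning cytometry and normalized to 20 uM Triacsin C.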

Test [17] concerns the target Lysosomal acid glucosylceramidase (Homo sapiens) (UniProt P04062). The experiment in a line: Glucocerebrosidase-p2 (AID 348; in the data active = potency below about 10 µM; also: potency is read from the fitted curve at half-maximal effect). The conditions noted are these: purified GBA, blue fluorogenic substrate, 40 min. The method, boiled down: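 Compounds titrated from 0.6 nM upwards against 0.2 nM enzyme in pH 5.9 citric acid/KH2PO4, taurocholate, tween-20; blue fluorogenic substrate 80 uM, 40 min room temperature, stopped and read Ex 365/Em 440 for AC50.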

Test [18] deals with Glucocorticoid receptor (Homo sapiens) (UniProt P04150). As to the kind of experiment: GR-GFP Redistribution (AID 450;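 active = compounds whose dose series gives a full or clear partial fitted curve of increased nuclear translocation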; also: potency is read from the fitted curve at half-maximal effect). The conditions noted are these: U2OS GR-GFP nuclear translocation, laser cytometry, 2 h.
Setting [19] is: measured here: cell count channel max response.
Where [20] appears, read: measured here: lipid channel max response.

Results filed as inconclusive are left out. Calls of active or inactive are those of the source. Unless noted, calls follow the shape of the dose curve; as a rule, active = well fitted curve in either direction with a large enough effect (not every such curve was filed as active); inconclusive = small, poorly fitted or top-dose-only effect, or another doubt; inactive = flat fitted curve, though single readings scatter.

Chain of Cytochrome P450 3A4 (Homo sapiens) (P08684 whole entry, looked up): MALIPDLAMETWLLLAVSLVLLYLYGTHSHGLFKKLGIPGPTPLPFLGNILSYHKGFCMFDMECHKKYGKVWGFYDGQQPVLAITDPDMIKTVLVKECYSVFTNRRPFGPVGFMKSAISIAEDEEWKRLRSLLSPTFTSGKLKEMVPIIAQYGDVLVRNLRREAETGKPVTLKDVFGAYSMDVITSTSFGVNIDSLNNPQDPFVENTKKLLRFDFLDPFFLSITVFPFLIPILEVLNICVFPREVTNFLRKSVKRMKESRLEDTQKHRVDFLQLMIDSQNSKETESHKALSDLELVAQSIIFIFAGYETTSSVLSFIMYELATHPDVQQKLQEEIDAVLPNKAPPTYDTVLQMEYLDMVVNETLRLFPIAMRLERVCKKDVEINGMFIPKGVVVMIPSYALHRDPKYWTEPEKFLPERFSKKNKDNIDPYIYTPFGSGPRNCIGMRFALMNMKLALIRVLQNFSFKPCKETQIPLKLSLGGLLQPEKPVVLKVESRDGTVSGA
Chain of 3',5'-cyclic-AMP phosphodiesterase 4B (Homo sapiens) (Q07343 whole entry, looked up): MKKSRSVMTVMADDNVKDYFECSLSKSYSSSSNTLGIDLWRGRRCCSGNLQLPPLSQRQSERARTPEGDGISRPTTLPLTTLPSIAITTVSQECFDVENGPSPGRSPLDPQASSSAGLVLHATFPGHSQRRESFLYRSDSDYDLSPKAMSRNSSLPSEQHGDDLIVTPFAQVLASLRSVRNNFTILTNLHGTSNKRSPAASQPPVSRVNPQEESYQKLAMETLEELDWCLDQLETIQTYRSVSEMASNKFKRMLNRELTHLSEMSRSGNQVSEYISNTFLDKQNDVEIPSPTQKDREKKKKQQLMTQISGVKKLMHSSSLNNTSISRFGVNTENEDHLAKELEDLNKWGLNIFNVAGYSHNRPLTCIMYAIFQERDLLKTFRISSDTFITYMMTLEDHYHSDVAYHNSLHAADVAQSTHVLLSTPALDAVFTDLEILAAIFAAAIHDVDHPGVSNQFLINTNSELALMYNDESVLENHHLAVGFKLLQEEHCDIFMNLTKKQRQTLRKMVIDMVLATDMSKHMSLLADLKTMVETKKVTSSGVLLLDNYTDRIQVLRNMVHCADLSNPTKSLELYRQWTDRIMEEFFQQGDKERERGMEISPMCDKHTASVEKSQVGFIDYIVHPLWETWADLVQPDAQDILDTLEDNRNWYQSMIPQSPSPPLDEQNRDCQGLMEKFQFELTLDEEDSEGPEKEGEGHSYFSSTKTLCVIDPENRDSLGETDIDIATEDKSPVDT
Chain of Lysosomal acid glucosylceramidase (Homo sapiens) (P04062 whole entry, looked up): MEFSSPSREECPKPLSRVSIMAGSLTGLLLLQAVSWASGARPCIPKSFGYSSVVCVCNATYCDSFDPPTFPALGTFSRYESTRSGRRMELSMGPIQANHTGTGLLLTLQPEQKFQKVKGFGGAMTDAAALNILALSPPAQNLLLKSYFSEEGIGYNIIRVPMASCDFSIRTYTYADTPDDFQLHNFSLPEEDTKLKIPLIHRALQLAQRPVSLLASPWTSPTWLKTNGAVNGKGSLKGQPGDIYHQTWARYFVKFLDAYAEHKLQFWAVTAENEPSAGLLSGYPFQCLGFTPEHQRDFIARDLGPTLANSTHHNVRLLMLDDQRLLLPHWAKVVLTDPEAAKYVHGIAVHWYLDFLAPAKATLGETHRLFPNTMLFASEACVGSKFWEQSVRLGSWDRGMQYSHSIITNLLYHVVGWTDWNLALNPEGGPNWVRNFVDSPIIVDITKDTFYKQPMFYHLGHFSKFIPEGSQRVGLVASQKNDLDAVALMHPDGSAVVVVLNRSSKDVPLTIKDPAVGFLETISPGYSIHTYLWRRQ
Chain of Cytochrome P450 1A2 (Homo sapiens) (P05177 whole entry, looked up): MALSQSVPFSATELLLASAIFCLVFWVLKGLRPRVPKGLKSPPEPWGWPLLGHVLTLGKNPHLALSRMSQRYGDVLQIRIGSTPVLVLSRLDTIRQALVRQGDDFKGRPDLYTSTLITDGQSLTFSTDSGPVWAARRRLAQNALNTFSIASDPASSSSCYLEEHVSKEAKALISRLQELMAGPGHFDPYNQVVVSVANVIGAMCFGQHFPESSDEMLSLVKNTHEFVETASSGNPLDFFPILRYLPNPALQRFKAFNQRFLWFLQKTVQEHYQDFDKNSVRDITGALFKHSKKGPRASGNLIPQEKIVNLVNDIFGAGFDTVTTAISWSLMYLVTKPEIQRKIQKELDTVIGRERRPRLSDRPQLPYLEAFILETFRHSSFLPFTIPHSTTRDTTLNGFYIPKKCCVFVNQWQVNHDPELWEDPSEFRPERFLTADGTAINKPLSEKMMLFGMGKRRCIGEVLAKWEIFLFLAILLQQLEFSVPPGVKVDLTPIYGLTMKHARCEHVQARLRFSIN
Chain of N-terminal Xaa-Pro-Lys N-methyltransferase 1 (Homo sapiens) (Q9BV86 whole entry, looked up): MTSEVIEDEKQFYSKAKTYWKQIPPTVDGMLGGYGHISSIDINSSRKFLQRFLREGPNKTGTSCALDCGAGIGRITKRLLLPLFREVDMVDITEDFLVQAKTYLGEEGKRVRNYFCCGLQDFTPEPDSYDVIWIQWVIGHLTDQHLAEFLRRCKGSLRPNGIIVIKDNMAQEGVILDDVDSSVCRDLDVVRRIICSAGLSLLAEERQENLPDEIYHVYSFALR
Chain of Glutathione peroxidase 1 (Homo sapiens) (P07203 whole entry, looked up): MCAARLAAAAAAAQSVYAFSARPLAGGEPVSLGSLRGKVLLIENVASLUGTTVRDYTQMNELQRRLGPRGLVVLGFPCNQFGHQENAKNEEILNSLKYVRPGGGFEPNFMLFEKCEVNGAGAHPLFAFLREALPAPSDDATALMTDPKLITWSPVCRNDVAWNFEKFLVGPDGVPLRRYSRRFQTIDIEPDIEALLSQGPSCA
Chain of Phospholipid hydroperoxide glutathione peroxidase GPX4 (Homo sapiens) (P36969 whole entry, looked up): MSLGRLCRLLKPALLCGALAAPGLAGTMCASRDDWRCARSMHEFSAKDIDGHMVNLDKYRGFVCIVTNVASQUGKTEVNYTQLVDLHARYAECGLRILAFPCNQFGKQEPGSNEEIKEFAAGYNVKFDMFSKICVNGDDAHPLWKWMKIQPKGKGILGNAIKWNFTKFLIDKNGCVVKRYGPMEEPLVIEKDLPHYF

Take `Fc1cc(Nc2nc(-c3ccncc3)nc3ccccc23)ccc1-c1ccc2[nH]ncc2c1`: the Potency result in [1] was “inactive”.

Take `CN1C(=O)N[C@H](Cc2c[nH]c3c(Cl)cccc23)C1=O`: the Potency entry in test [2], in [3], in [4] and in test [5] was “inactive” throughout. Besides, the Z-AUC in test [6] is 0.358 (inactive); in test [6] (measured here: PEO1 parental Z-AUC) it was 0.688; in test [6] (measured here: PEO4 Z-AUC) it was 0.653.

On to `CC(C)CN1CC[C@@]2(CCCN(C(=O)c3cnccn3)C2)C1`, for which the values for the activity change, negative = inhibition in [7], in test [9] and in test [16] were 6.22% (inactive), 13.6% (inactive) and 3.32% (inactive), respectively. Further, the Potency result in test [8], in test [13] and in test [14] was “inactive” in each case. Also, the activity, negative = inhibition in test [10] is 4.96% (inactive). Also, in test [11], the Potency was > 46 µM (inactive). Also, the result in test [12] was inactive. Also, in [15], the activation was -0.465% (inactive). Moreover, the max response was 15.7% in [16] (setting [19]) and 22.3% in test [16] (setting [20]).

In the case of `COc1ccc(NC(=O)N2CC[C@@]3(CCCN(C(=O)c4csnn4)C3)C2)cc1`, the Potency was > 11.4 µM (inactive) in [17] and > 46 µM (inactive) in test [11]. The activity change, negative = inhibition in test [7] is -1.53% (inactive); in test [9], 17.4% (inactive); in test [16], 5.36% (inactive). Also, the Potency entry in [8], in test [13] and in test [14] was “inactive” in each case. Further, in test [10], the activity, negative = inhibition was 7.84% (inactive). In addition, in test [12], the compound was called inactive. Further, the results for the max response in [16] (setting [19]) and in test [16] (setting [20]) were 14.7% and 23.5%, respectively.

For the compound `COCCn1c(=O)c(-c2ccc(F)cc2)nc2cnc(OCc3ccccc3)nc21`, the figures for the Potency in test [17], in test [18] and in [11] were > 11.4 µM (inactive), > 9.22 µM (inactive) and > 46 µM (inactive), respectively. For the same compound, the activity change, negative = inhibition is -23.2% (inactive) in [7] and -6.09% (inactive) in test [9]. In addition, the Potency entry in [13] and in [14] was “inactive” each time.

These data come from PubChem BioAssay (NCATS).
